According to the supplement of paper PMC12350171:
Counter-ions that a name gives are not always drawn. Unmarked numbers belong to inactive results.

Columns and labels:
Details in all cases: 20 µM
[1] = system: Salmonella enterica typhimurium; assay: growth AUC normalised to DMSO control (fraction of control); higher = less growth inhibition, active = hit call of the paper
Summary of the method: (§1)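 Pathogens were passaged twice under anaerobic conditions, then inoculated into pre-reduced mGAM plates at a starting OD578 of 0.01, with compound at 20 μM and 1% DMSO, and sealed with breathable membranes. For Haemophilus parainfluenzae, the medium was supplemented with hemin and NAD. OD578 was read every hour for 24 h in three biological replicates. Growth-curve AUC was calculated by the trapezoidal rule up to the exponential-to-stationary transition and normalised to DMSO controls on the same plate.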

Shigella flexneri = assay: as above
Summary of the method: as §1

Vibrio cholerae = assay: as above
Summary of the method: as §1

[2] = system: Yersinia pseudotuberculosis; assay: as above
Summary of the method: as §1

P. vulgatus RND KO = assay: growth AUC normalised to DMSO control (median) (fraction of control); higher = less growth inhibition, active = hit call of the paper
Summary of the method: (§2)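 Area under the growth curve, calculated by the trapezoidal rule up to entry into stationary phase, was normalised to vehicle wells on the same plate. Strains had been passaged twice overnight without oxygen and then grown in mGAM in 96-well plates from OD578 0.01, each with an approved-drug library compound at 20 μM in 1% DMSO. OD578 was read hourly over 24 h in an anaerobic incubator, and the median of three biological replicates is given.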

P. vulgatus WT = assay: as above
Summary of the method: as §2

[3] = system: S. enterica typhimurium WT; assay: as above
Summary of the method: as §2

[4] = system: S. enterica typhimurium tolC KO; assay: as above
Summary of the method: as §2
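Wherever growth AUC normalised to DMSO control (median) is given: active when median AUC fell below 0.1.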

Compound	growth AUC normalised to DMSO control [1]	growth AUC normalised to DMSO control (Shigella flexneri)	growth AUC normalised to DMSO control (Vibrio cholerae)	growth AUC normalised to DMSO control [2]	growth AUC normalised to DMSO control (P. vulgatus RND KO)	growth AUC normalised to DMSO control (P. vulgatus WT)	growth AUC normalised to DMSO control [3]	growth AUC normalised to DMSO control [4]
CCCCNC(=O)NS(=O)(=O)c1ccc(C)cc1 [Tolbutamide]	1.01	0.995	0.956	0.998	1.02	1.04	0.996	1
O=C1NCCN1CCN1CCC(c2cn(-c3ccc(F)cc3)c3ccc(Cl)cc23)CC1 [Sertindole]	1.02	1.04	1.02	1.01	0.833	0.905	1	0.949
NC1CCN(c2c(F)cc3c(=O)c(C(=O)O)cn(C4CC4)c3c2Cl)C1 (configuration not stated) [Clinafloxacin]	0.00836 (active)	0.0463 (active)	0.023 (active)	0.0284 (active)	0.0165 (active)	0.0148 (active)	0.00822 (active)	0.00725 (active)
CC(=O)[C@H]1CC[C@H]2[C@@H]3C=CC4=CC(=O)CC[C@@]4(C)[C@@H]3CC[C@]12C [Dydrogesterone]	1	0.986	0.99	1.01	1.02	1.04	1.01	0.909
COc1ccccc1OCCNCC(O)COc1cccc2[nH]c3ccccc3c12 (configuration not stated) [Carvedilol]	1.02	1	0.994	0.997	0.995	0.989	0.994	0.944
CNCC(O)c1ccc(OC(=O)C(C)(C)C)c(OC(=O)C(C)(C)C)c1 (configuration not stated) [Dipivefrin hydrochloride]	1.01	1.04	1.05	1.01	1.02	1.03	1.02	0.953
NS(=O)(=O)c1cc2c(cc1Cl)NC(CC1CCCC1)NS2(=O)=O (configuration not stated) [Cyclopenthiazide]	1	0.972	0.98	0.971	0.978	0.993	1	0.991
Oc1c(I)cc(Cl)c2cccnc12 [Clioquinol]	1.03	0.996	1.07	1.01	0.134	0.0312 (active)	1.01	0.55
Cc1cc(NC(=O)C2=C(O)c3ccccc3S(=O)(=O)N2C)no1 [Isoxicam]	0.982	0.974	0.901	0.984	0.979	0.975	0.991	0.993
COC(=O)CCc1ccc(OCC(O)CNC(C)C)cc1 (configuration not stated) [Esmolol hydrochloride]	1.01	1.06	1.06	1	1.05	1.09	1	1.01
CC(N)CCCC(C)(C)O (configuration not stated) [Heptaminol hydrochloride]	1	0.999	0.986	0.997	1.01	1.05	1.01	0.996
CC(CCc1ccc(O)cc1)NCCc1ccc(O)c(O)c1 (configuration not stated) [Dobutamine hydrochloride]	0.988	0.976	0.99	1	0.993	0.999	1.01	0.998
Cc1c(C)c2c(c(C)c1O)CCC(C)(C(=O)O)O2 (configuration not stated) [Trolox]	1	1.02	0.995	1.01	0.996	1.02	1	1
CN1C(C(=O)Nc2ccccn2)=C(O)c2ccccc2S1(=O)=O [Piroxicam]	0.973	0.995	0.892	1.01	1.01	1.04	1.01	0.977
O=S(=O)(O)CCS [Coenzyme M]	1	1.02	1.01	0.997	1.01	1.01	1.01	1
Cc1nnc(SCC2=C(C(=O)O)N3C(=O)[C@@H](NC(=O)Cn4cnnn4)[C@H]3SC2)s1 [Cefazolin sodium salt]	0.00502 (active)	0.0191 (active)	0.126 (active)	0.0805 (active)	0.0126 (active)	0.0107 (active)	0.00709 (active)	0.00476 (active)
CC(Oc1c(Cl)cccc1Cl)C1=NCCN1 (configuration not stated) [Lofexidine]	1.01	1	1.01	1.01	1.02	1.03	1.02	1
C[C@@H]1C[C@H]2[C@@H]3C[C@H](F)C4=CC(=O)C=C[C@]4(C)[C@@]3(Cl)[C@@H](O)C[C@]2(C)[C@H]1C(=O)COC(=O)C(C)(C)C [Clocortolone pivalate]	1.03	1.06	1.12	1.05	0.0165 (active)	0.0896 (active)	1.01	1.04
CCC(C)(CN(C)C)OC(=O)c1ccccc1 (configuration not stated) [Amyleine hydrochloride]	0.992	0.989	0.989	1.01	0.995	1.01	0.983	1.01
Cc1[nH]c(=O)c(C#N)cc1-c1ccncc1 [Milrinone]	0.949	0.999	0.968	0.989	0.988	0.995	0.987	0.936
CN[C@@H]1[C@H](O[C@H]2[C@H](O[C@H]3[C@H](O)[C@@H](O)[C@H](N=C(N)N)[C@@H](O)[C@@H]3N=C(N)N)O[C@@H](C)[C@]2(O)C=O)O[C@@H](CO)[C@H](O)[C@H]1O [Streptomycin sulfate]	1.02	1.05	1.06	0.965	1.05	1.09	0.983	1
COC(c1ccccc1)(c1ccccc1)[C@H](Oc1nc(C)cc(C)n1)C(=O)O [Ambrisentan]	0.98	1.02	1.01	1.01	0.997	0.983	0.991	0.99
CC(=O)OCC(=O)[C@@]12OC3(CCCC3)O[C@@H]1C[C@H]1[C@@H]3CCC4=CC(=O)C=C[C@]4(C)[C@@]3(F)[C@@H](O)C[C@@]12C [Amcinonide]	1.01	1.02	1.04	1.04	0.993	0.991	1.01	0.988
COc1cc(NS(=O)(=O)c2ccc(N)cc2)nc(OC)n1 [Sulfadimethoxine]	1.02	1.01	1.02	0.987	0.994	1.04	1	0.99
COc1ccccc1Oc1c(NS(=O)(=O)c2ccc(C(C)(C)C)cc2)nc(-c2ncccn2)nc1OCCO [Bosentan]	1.02	1.03	1.01	1.01	1	1.01	1.01	0.985
Cc1cc(C(C)(C)CC(C)(C)C)ccc1OCCOCC[N+](C)(C)Cc1ccccc1 [Methyl benzethonium chloride]	1.01	0.999	0.943	1.02	0.0136 (active)	0.0206 (active)	1.01	0.962
N=c1nc(N2CCCCC2)cc(N)n1O [Minoxidil]	1	1.03	1.01	0.974	0.992	1.01	0.981	1.01
CC(=O)CC(c1ccccc1)c1c(O)c2ccccc2oc1=O (configuration not stated) [Warfarin]	0.999	0.996	0.945	0.999	1	1.03	0.999	0.988
CCc1oc2ccccc2c1C(=O)c1cc(Br)c(O)c(Br)c1 [Benzbromarone]	1.01	0.989	0.989	0.996	0.57	0.699	1	0.925
